# Laboratory results: PubChem BioAssay AID463173 (ICCB-Longwood Screening Facility, Harvard Medical School, 2010)
# The campaign covered roughly 52,000 compounds. About 4,300 (8.3%) were called active. The full list was thinned out, with actives kept by preference. Unmarked numbers belong to inactive results. Rule as the data show it: active = survival mostly below about 52% (no sharp cut-off); inactive = mostly above about 56%.
# System: DeltatarO mutant
# Test: growth inhibition of S. aureus wild type versus tarO mutant, primary screen, teichoic acid synthesis inhibitors, RN4220, OD600 (AID 463173)
# Settings: OD600, 18 h, stronger effect = lower value, screened at 18.75 µg/mL (by protocol)
row,SMILES,survival
1,O=C(COc1ccc(Cl)cc1)OCc1cc(=O)n2nc(C3CC3)sc2n1,83%
2,COc1ccc(CCNC(=O)c2cc(=O)c3ccc(C)cc3o2)cc1OC,62%
3,COc1ccc2c(c1)c1c(c(=O)n(-c3cc(Cl)ccc3C)c(=O)n1CC(=O)N1CCCC1)n2C,83%
4,Cc1ccc(NC(=O)C(=O)c2cc(C)n(-c3ccc(F)cc3)c2C)cc1C,89%
5,O=C1c2[nH]nc(-c3ccccc3O)c2C(c2ccc(F)cc2)N1CCO (configuration not stated),78%
6,CCN(C(=O)Cc1c(C(=O)O)[nH]c2ccccc12)c1ccc(OC)cc1,65%
7,Cc1cccc(NC(=O)CSc2nc(-c3ccco3)cc(C(F)(F)F)n2)c1C,69%
8,Cc1ccc(C)c(N2CCN(C(=O)C3CCN(S(=O)(=O)c4cn(C)cn4)CC3)CC2)c1,64%
9,Cc1ccc(C(=O)Nc2nnc(S(=O)(=O)N3CCCc4ccccc43)s2)cc1,39% (active)
10,Cc1ccc(CSC2=Nc3ccccc3C3=NC(CCC(=O)NCc4cccs4)C(=O)N23)cc1 (configuration not stated),94%
11,COc1ccc(C2C=C(c3ccccc3)Nc3nc(NC(=O)/C=C/c4ccccc4OC)nn32)cc1 (configuration not stated),52% (active)
12,O=C(Nc1ccc2nn(-c3ccc(Cl)cc3)nc2c1)c1cc2ccccc2o1,65%
13,CC(=O)c1cc2c(cc1N/C(=N/S(=O)(=O)c1ccc(C)cc1)c1ccc(Cl)cc1)OCO2,37% (active)
14,CCCCNC(=O)CC1N=C2c3ccccc3N=C(SCC(=O)NCc3ccccc3Cl)N2C1=O (configuration not stated),72%
15,Fc1ccc(-c2nc(Nc3ccc(F)c(Cl)c3)nc3c2COc2ccccc2-3)cc1,55%
16,CN(CC(=O)O)Cc1nc2ccccc2[nH]1,103%
17,CCCNC(=O)c1ccc2c(c1)sc1nc(-c3ccc(C)cc3)cn12,89%
18,CCOC(=O)C1=C(C)N=C2SCCC(=O)N2C1c1ccc(OCc2ccccc2)c(OC)c1 (configuration not stated),133%
19,Cc1ccc(-c2nc(S(=O)(=O)c3ccc(C)cc3)c(SCC(=O)c3ccccc3)o2)cc1,52%
20,Cc1c(C(=O)N2CCC(C)CC2)c(S(=O)(=O)NCc2ccccc2)c(C)n1C,66%
21,C[C@H](NC(=O)OC(C)(C)C)c1nnc(SCc2ccc(Cl)cc2Cl)o1,54%
22,COc1ccc(C(=O)Nc2nnc(S(=O)(=O)N3CCCCCC3)s2)cc1OC,80%
23,Cn1c(NN)nc2c(c1=O)C1(CCCC1)Cc1ccccc1-2,59%

row,SMILES,survival
1,COc1ccc(NC(=O)CC2Nc3ccccc3NC2=O)cc1 (configuration not stated),61% (active)
2,Cc1cccc(NC(=O)CSc2nnc(N)s2)c1,149%
3,CCS(=O)(=O)N1CCc2cc(C(=O)Nc3cc([N+](=O)[O-])ccc3C)ccc21,40% (active)
4,CN(C(=O)CSc1nc2ccc(NC(=O)COc3ccc(Cl)cc3)cc2s1)c1ccccc1,72%
5,CN(C)CCNC(=O)c1ccc(Cn2c(SCc3ccc(F)cc3)nc3cccnc32)cc1,131%
6,CCOc1ccc(NS(=O)(=O)c2ccc(-c3cc(C)no3)s2)cc1,87%
7,Cc1ccc(NC(=O)Nc2nnc(N(C)C3CCCCC3)s2)c(Cl)c1,104%
8,CCc1cccc(NC(=O)c2ccc3c(=O)n4nc(Nc5ccccc5OC)sc4nc3c2)c1,74%
9,Cc1cc(Cl)ccc1NC(=O)C1CCN(c2nnc(-n3c(C)ccc3C)s2)CC1,88%
10,CC1CCc2onc(C(=O)N3CCN(c4ccccc4)CC3)c2C1 (configuration not stated),117%
11,Cc1ccc(Cl)cc1N1CCN(C(=O)c2ccc3nc(N4CCC(C)CC4)sc3c2)CC1,29% (active)
12,COc1ccc(Cl)cc1Nc1ccc2cc(S(=O)(=O)N3CCCCC3)ccc2n1,83%
13,COc1ccc2c(CNCCc3ccco3)c(C(=O)O)n(Cc3ccccc3)c2c1,101%
14,CC1=C(c2ccc(C)c(C)c2)S(=O)(=O)N=C1N1CCC(C(=O)NC(C)Cc2ccco2)CC1 (configuration not stated),83%
15,Cc1cccc(-c2nc(CN3CCCC(C(=O)NCc4ccc(Cl)cc4)C3)c(C)o2)c1 (configuration not stated),18% (active)
16,Cc1ccc2c(c1)c1c(c(=O)n(Cc3ccccc3)c(=O)n1Cc1cccc(F)c1)n2C,89%
17,Cc1ccccc1C(=O)Nc1cccc(OCc2cc(=O)n3cccc(C)c3n2)c1,77%
18,COC(=O)c1ccc(Cn2c(SCC(=O)N(C)c3ccccc3)nc3ccccc32)cc1,60%
19,Cc1ccccc1OCC(=O)N1CCC(c2nc3ccccc3s2)CC1,51%
20,Cc1cc(C)cc(OCCSc2nc(-c3cccs3)nc3cc(=O)[nH]n23)c1,67%
21,Cc1ccc(C(=O)NCCC(C)C)cc1NC(=O)c1nsc2ccccc12,73%
22,O=C(CSc1nc2c([nH]c3ccccc32)c(=O)n1-c1cccc(Cl)c1)N1CCc2ccccc21,73%
23,CCc1ccc(NC(=O)c2sc3nc(C)c(Cl)c(C)c3c2NC(=O)c2ccccc2OC)cc1,130%

row,SMILES,survival
1,Cc1cc(Nc2ccc(F)cc2)nc(-n2nc(C)cc2C)n1,70%
2,Cc1ccc(CCNC(=O)c2cc3c(s2)-c2c(C)cccc2OC3)cc1,93%
3,CC(=O)c1ccc(Nc2cc(C)nc3nc(Cc4ccccc4)nn23)cc1,64%
4,CCN1CCN(C(C)C(=O)NCc2ccc(OC)cc2)CC1 (configuration not stated),85%
5,Cn1c(-c2ccc3c(c2)OCO3)cnc1NCc1cc(Cl)ccc1O,70%
6,Cc1cc(C)c(Cn2c(C(O)c3ccccc3)nc3ccccc32)c(C)c1 (configuration not stated),31% (active)
7,COc1ccc(N2CCN(S(=O)(=O)c3ccc4c(c3)C(C(C)C)C(=O)N4)CC2)cc1 (configuration not stated),125%
8,O=C(NCc1ccc2c(c1)CCN2C(=O)c1ccc(F)cc1)c1cc2ccccc2[nH]1,97%
9,Clc1cccc(N2CCN(c3ncnc4c3nc3n4CCCC3)CC2)c1,114%
10,COCCNC(=O)c1ccc(-c2nc(CS(=O)(=O)c3ccccc3)c(C)o2)cc1,119%
11,COC(=O)c1c(NC(=O)c2ccc(C(C)(C)C)cc2)sc2c1CCC(C)C2 (configuration not stated),85%
12,COc1ccc(-c2nc3ccccc3o2)cc1NC(=O)c1ccc(-c2ccc(C)c(Cl)c2)o1,41% (active)
13,O=C(Nc1sc2c(c1C(=O)NCc1ccccc1)CCCC2)c1cc(=O)c2ccccc2o1,67%
14,Cc1ccc(-n2c(=O)c3c(C)c(C)sc3n(Cc3ccc(F)cc3Cl)c2=O)cc1C,38% (active)
15,COc1ccc(N2CCN(S(=O)(=O)c3ccc(-c4ccno4)cc3OC)CC2)cc1,6% (active)
16,CC(C)(C)OC(=O)N1CCC(c2c(C(=O)Nc3ccc4c(c3)OCCO4)cnn2-c2ccccc2)CC1,96%
17,Cc1nc2nc(SCC(=O)Nc3ccccc3Cl)nn2c(C)c1Cc1ccccc1,20% (active)
18,O=C(CN1N=C(c2ccc(Cl)cc2)CCC1=O)NCCc1ccc(Cl)cc1,94%
19,COc1ccc(CNC(=O)CCc2c(C)nn(-c3ccc(N4CCOCC4)nn3)c2C)c(OC)c1,85%
20,O=C(c1cccs1)N(Cc1nc2sc3c(c2c(=O)[nH]1)CCCC3)C1CCCC1,45% (active)
21,Cc1cc(C)c2c(CC(=O)Nc3ccc(S(=O)(=O)N4CCCCC4)cc3)coc2c1,76%
22,COCC(=O)Nc1cccc(-c2nc3cccnc3s2)c1,68%
23,COc1ccc(OC)c(S(=O)(=O)NCC(c2ccco2)S(=O)(=O)c2ccccc2)c1 (configuration not stated),94%

row,SMILES,survival
1,CCc1cc(C(=O)N2CCN(c3ccccc3)CC2)no1,48%
2,CCOC(=O)c1ccccc1NC(=O)Cn1ccn2nc(-c3ccc(OCC)cc3)cc2c1=O,115%
3,N#C/C(=C/c1ccc(-c2cc(C(=O)O)ccc2Cl)o1)C(=O)NCCc1c[nH]c2ccccc12,12% (active)
4,CCN(C(=O)c1ccc2c(=O)n3c(nc2c1)CCCCC3)c1cc(C)ccc1C,89%
5,COc1cccc(C(=O)CC2(O)C(=O)N(Cc3ccccc3)c3ccccc32)c1 (configuration not stated),175%
6,COc1cccc(CNC(=O)c2cc3cccc4c3n2CC(C)S4)c1OC (configuration not stated),84%
7,O=C(CCn1ccc2cc(S(=O)(=O)N3CCCC3)ccc21)NCc1ccccc1F,94%
8,COc1ccc(CCNC(=O)Cn2c(=O)n(-c3cc(OC)c(OC)c(OC)c3)c(=O)c3ccccc32)cc1OC,81%
9,CCOC(=O)c1cnc2c(ccc3ccccc32)c1Nc1ccc(OC)c(OC)c1,7% (active)
10,Cc1ccc(C)c(N2CCN(C(c3ccc(F)cc3)c3nnc(-c4ccccc4)o3)CC2)c1 (configuration not stated),16% (active)
11,Cc1ccc(S(=O)(=O)c2cn(CC(=O)Nc3ccc4c(c3)OCO4)c3ccccc3c2=O)cc1C,112%
12,Clc1cccc(Nc2ncnc3c2nc2n3CCCCC2)c1,17% (active)
13,CCOc1ccc(NC(=O)C(=O)NCCc2sc(-c3ccc(C)cc3)nc2C)cc1,79%
14,CSc1cccc(-c2nnc(NC(=O)c3ccc4c(c3)OCCO4)o2)c1,72%
15,COCCCNC(=O)CSc1nc2cc3c(cc2c(=O)n1CCCC(=O)NCc1ccc(OC)cc1)OCO3,83%
16,COc1ccc(NC(=O)Cn2c(=O)n(CCc3ccccc3)c(=O)c3sc4ccccc4c32)cc1,76%
17,Clc1cccc(-c2noc3ncnc(NC4CCCCC4)c23)c1,68%
18,N#CC1=C(N)OC2=C(C(=O)CCC2)C12C(=O)Nc1ccc(F)cc12 (configuration not stated),93%
19,Cc1cc(NC(=O)c2cccnc2)cc(-c2nc3cc(Cl)ccc3o2)c1O,140%
20,CCC1CN(C(=O)Nc2cccc3c2CCCC3)c2cc(C)ccc2O1 (configuration not stated),49%
21,Cc1ccc(C(=O)Nc2c(-c3ccccc3)nc3ccccn23)cc1,40% (active)
22,Oc1c(C(c2ccccc2)N2CCN(c3cccc(Cl)c3)CC2)sc2nc(-c3ccco3)nn12 (configuration not stated),74%
23,Cc1cccc(-c2noc(-c3ccc(N4CCCC4)c([N+](=O)[O-])c3)n2)c1,82%
